# Reference: ChEMBL document CHEMBL3988442, “University of Dundee, Small-Polar-MMV Screening Library” (2021)
# Screen size: about 66,000 compounds; about 960 (1.5%) showed an effect of 50% or more. The list comes from a sample in which strong results are over-represented; it also holds similar structures and randomly drawn compounds.
# Tested on: Trypanosoma brucei
# Assay: Trypanosoma brucei 72 hour study
# Format: functional, organism-based
# Set-up: scale not given: in the data most compounds retested in dose-response had high values
compound,measurement,setting,value
Cl.O=C(NCCn1nc(C2CCNC2)c2cccnc21)C1CCC1 (stereo unspecified),Percent Effect,"30.3 µM, […]",-2.901%
Cc1cc(C)c2c(N3CCN(C(=O)N(C)C)CC3)ncnc2n1,Percent Effect,"30 µM, 30.03 µM",-10.57%
O=C(c1cccnc1)C1CCCN(c2nnc(C3CC3)o2)C1 (stereo unspecified),Percent Effect,"30 µM, 30.03 µM",-35.25%
O=C(c1cccc(Cl)c1)C1CCCN(c2nnc(C3CCC3)o2)C1 (stereo unspecified),Percent Effect,"30 µM, 30.03 µM",75.84%
Cc1nnc(N2CCCC(C(=O)c3cccc(Cl)c3)C2)o1 (stereo unspecified),Percent Effect,"30 µM, 30.03 µM",-2.386%
NCCn1cc(C(=O)N2CCCCCC2c2ccco2)nn1 (stereo unspecified),Percent Effect,"30 µM, 30.03 µM",-18.67%
Oc1cc(C2CCCCN2Cc2ccsc2)nc(-c2ccncc2)n1 (stereo unspecified),Percent Effect,"30.3 µM, […]",-12.11%
Oc1cc(C2CCCCN2Cc2cccs2)nc(-c2ccccn2)n1 (stereo unspecified),Percent Effect,"30.3 µM, […]",99.61%
Oc1cc(-c2nccs2)nc(C2CCN(Cc3cccs3)CC2)n1,Percent Effect,"30.3 µM, […]",-16.93%
Oc1cc(C2CCCCN2Cc2cccs2)nc(-c2ccncc2)n1 (stereo unspecified),Percent Effect,"30.3 µM, […]",-2.917%
Cn1ncc2ccc(C3CCCN(Cc4cccs4)C3)nc21 (stereo unspecified),Percent Effect,"30.3 µM, […]",11.55%
Oc1cc(C2CCCN(Cc3cccs3)C2)nc(-c2ccccn2)n1 (stereo unspecified),Percent Effect,"30.3 µM, […]",100.2%
O=C(CCn1cc(Cl)cn1)Nc1ccc2c(c1)OCCO2,Percent Effect,"30 µM, 30.03 µM",-17.81%
CN(C)c1ccc(C(=O)N2CCCN(C3CCCCC3)CC2)cn1,Percent Effect,"30.3 µM, […]",-15.89%
Cc1ccc(Cc2cnc(C3CCNCC3)cn2)cc1.Cl,Percent Effect,"30.3 µM, […]",-22.29%
O=S(=O)(NCC(c1ccsc1)N1CCCCCC1)c1cccs1 (stereo unspecified),Percent Effect,"30 µM, 30.03 µM",-20.18%
Oc1nc(N2CCOCC2)nc2c1CCN(Cc1cccc(F)c1)CC2,Percent Effect,"30.3 µM, […]",-14.28%
Oc1nc(N2CCOCC2)nc2c1CCN(Cc1ccccc1)CC2,Percent Effect,"30.3 µM, […]",-21.1%
Oc1nc(N2CCOCC2)nc2c1CCN(Cc1ccc(F)cc1)CC2,Percent Effect,"30.3 µM, […]",100.3%
CC(C)c1nc(CCN(C)c2nccc(N3CCCC(O)C3)n2)no1 (stereo unspecified),Percent Effect,"30.3 µM, […]",3.693%
Cc1oncc1C(=O)N1CC[C@H]2[C@@H]1CCC(=O)N2CC1CC1,Percent Effect,"30.3 µM, […]",-43.42%
Cc1cc(C(=O)N2CC[C@H]3[C@H]2CCN3S(C)(=O)=O)c(C)o1,Percent Effect,"30.3 µM, […]",-71.76%
Cc1oncc1C(=O)N1CC[C@H]2[C@H]1CCN2S(C)(=O)=O,Percent Effect,"30.3 µM, […]",97.42%
Cc1cccc(CN2CCC3(CC2)CC(c2cccnc2)C(=O)N3C)n1.O=C(O)C(F)(F)F.O=C(O)C(F)(F)F (stereo unspecified),Percent Effect,"30.3 µM, […]",-33.95%
COCC(=O)N1CCC2(CC1)COCCN2Cc1ccc(F)cc1.O=C(O)C(F)(F)F,Percent Effect,"30 µM, 30.03 µM",14.27%
Cc1nc(CC2CCN(Cc3ccc(CCC(C)(C)O)cc3)CC2)no1,Percent Effect,"30.3 µM, […]",-0.2557%
Cc1noc2nc(C3CCN(CC4CCCCC4)CC3)cc(C(F)F)c12.Cl,Percent Effect,"30.3 µM, […]",30.15%
CCn1nc(C)c2ccn(CC(=O)NCCCOC)c(=O)c21,Percent Effect,"30 µM, 30.03 µM",9.008%
O=C(O)C(F)(F)F.O=C(c1ccccn1)N1C[C@H]2CCC[C@@]2(COCC2CCOCC2)C1,Percent Effect,"30 µM, 30.03 µM",14.59%
O=C(c1cccs1)N1C[C@H]2CCC[C@@]2(COCC2CCOCC2)C1,Percent Effect,"30 µM, 30.03 µM",13.05%
O=C(c1ccncn1)N1C[C@H]2CCC[C@@]2(COCC2CCOCC2)C1,Percent Effect,"30 µM, 30.03 µM",54.31%
Cc1ccsc1C(=O)N1CCCN(Cc2cscn2)CC1,Percent Effect,10 µM,-20.65%
CN(C)C(=O)[C@H]1CCS(=O)(=O)[C@@H]2CN(c3ncccn3)C[C@H]12,Percent Effect,"30.3 µM, […]",-0.441%
COc1ccc(CC(=O)N2CCCN(c3ccc(C#N)cc3)CC2)cc1,Percent Effect,"30 µM, 30.03 µM",55.65%
Cc1nc(CC(=O)N2CCCN(c3ccc(C#N)cc3)CC2)cs1,Percent Effect,"30 µM, 30.03 µM",7.071%
COc1ccnc(N2CCN(C(=O)Cc3ccc(C#N)cc3)CC2)n1,Percent Effect,"30 µM, 30.03 µM",4.593%
CN1C[C@]2(CC[C@@H](C(=O)N3CCOCC3)CC2)Oc2ccccc2C1=O,Percent Effect,"30.3 µM, […]",-18.99%
Cc1ccc(C(=O)N2CCC3(CC2)C(=O)NCCN3C)cc1O,Percent Effect,"30 µM, 30.03 µM",-5.883%
CN1CCNC(=O)C12CCN(C(=O)c1ccc3[nH]c(=O)[nH]c3c1)CC2,Percent Effect,"30 µM, 30.03 µM",29.1%
Cc1ccc2[nH]c(C(=O)N3CCC4(CC3)C(=O)NCCN4C)nc2c1,Percent Effect,"30 µM, 30.03 µM",74.91%
Cn1cc(C(=O)NCc2cn3c(n2)CN(CC2CCCC2)CC3)cn1.O=C(O)C(F)(F)F.O=C(O)C(F)(F)F,Percent Effect,"30 µM, 30.03 µM",-33.28%
Cc1nc(CO[C@@H]2CN(Cc3cccs3)[C@@H]3COC[C@@H]32)cs1.O=C(O)C(F)(F)F,Percent Effect,"30 µM, 30.03 µM",-14.66%
Cc1cc(S(C)(=O)=O)c(C)c(S(=O)(=O)N2CCCC(C)C2)c1 (stereo unspecified),Percent Effect,"30 µM, 30.03 µM",0.7387%
O=C(O)C(F)(F)F.O=C1COC2(CCN(CC3CC3)CC2)CN1c1cncnc1,Percent Effect,"30 µM, 30.03 µM",-12.06%
Cc1c(NC(=O)CN(C)S(C)(=O)=O)cccc1OC1CCCC1,Percent Effect,"30 µM, 30.03 µM",-55.36%
CS(=O)(=O)CCC(=O)NC1CC(c2ccccc2Cl)C1 (stereo unspecified),Percent Effect,"30 µM, 30.03 µM",-26.6%
CN(CC(=O)NC(Cc1ccccc1)C1CCCC1)S(C)(=O)=O (stereo unspecified),Percent Effect,"30.3 µM, […]",62.9%
Cc1ccc(CC(NC(=O)CCS(C)(=O)=O)c2ccccn2)cc1 (stereo unspecified),Percent Effect,"30 µM, 30.03 µM",-49.38%
CS(=O)(=O)NCC(=O)NC(Cc1ccccc1)C1CCCC1 (stereo unspecified),Percent Effect,"30.3 µM, […]",-60.62%
CS(=O)(=O)CCC(=O)NC(Cc1ccccc1)C1CC1 (stereo unspecified),Percent Effect,"30.3 µM, […]",70.04%
CNc1nc(C)c(C(=O)N2C[C@H]3CC[C@@H]2CN(c2cnccn2)C3)s1,Percent Effect,"30 µM, 30.03 µM",-23.46%
CC1CN(C)CCN1C(=O)c1cnn(-c2cccc(Cl)c2)c1 (stereo unspecified),Percent Effect,"30.3 µM, […]",-22.44%
same,Percent Effect,"10 mM, 10 mM as filed; unlikely as a test dose",-40.4%
COCC1CC2(CCN(Cc3ccoc3)CC2)CN1C(C)C.O=C(O)C(F)(F)F.O=C(O)C(F)(F)F (stereo unspecified),Percent Effect,"30 µM, 30.03 µM",26.61%
CCN(CC)C(=O)CN1CCc2nc(C3CCNCC3)nc(NC)c2C1.Cl,Percent Effect,"30.3 µM, […]",-15.23%
CCC(=O)Nc1ccc2c(c1)C1(CCOCC1)CN2CCOC.O=C(O)C(F)(F)F,Percent Effect,"30.3 µM, […]",-49.74%
CN(Cc1ccccc1F)C(=O)Cn1cc(NC(=O)C(C)(C)C)cn1,Percent Effect,"30.3 µM, […]",-0.06216%
CC(C)NC(=O)N1CCN(CC2CC2)CC2(CNC(=O)C2)C1.O=C(O)C(F)(F)F (stereo unspecified),Percent Effect,"30 µM, 30.03 µM",-4.336%
COc1ccccc1C1(CNCc2cccc(O)c2)CCOCC1,Percent Effect,"30.3 µM, […]",15.56%
COc1ccccc1C1(CNCc2cccc(C#N)c2)CCOCC1,Percent Effect,"30.3 µM, […]",67.18%
COc1ccccc1C1(CNCc2ccc(C#N)cc2)CCOCC1,Percent Effect,"30.3 µM, […]",29.93%
